Sm TGR block: blocks Schistosoma mansoni thioredoxin glutathione reductase. actives 3% (n = 360,000). Potency, µM (titrated, usually from 114 µM), for inactives: at the top dose activity change, negative = inhibition, most hits filed as inhibitors. purified TGR, DTNB reduction, TNB absorbance 405 nm; also: potency is read from the fitted curve at half-maximal effect; % is scaled to controls: 0 for no effect and ±100 for the full control effect; nearly all actives have a fitted effect of over 60% in size
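First, TGR (20 nM dispensed) and NADPH were mixed with compound. Second, a 15 min room-temperature incubation followed. Third, further NADPH and then DTNB were added to start the reaction. Finally, TNB absorbance was monitored kinetically.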
SARS PLpro yeast: blocks SARS-CoV papain-like protease in a yeast assay; S. cerevisiae expressing SARS-CoV PLpro, growth rescue; Potency, µM (series often up to 32.9 µM), for the others: top-dose activity, positive = growth rescue, hits mostly activators; actives 0.19% (n = 330,000); calls by dose curve; also: potency is read from the fitted curve at half-maximal effect; 0% is about no effect; nearly all actives have a fitted effect of over 55% in size
HCV inhibitor: inhibitors of hepatitis C virus infection; AID 651820; actives 3.4% (n = 340,000); Huh7.5.1 HCVcc-Cre infection, luciferase reporter, 44 h; Potency, µM (series often up to 41.8 µM), for the others: at the top dose activity change, negative = inhibition, most hits filed as inhibitors; also: potency is read from the fitted curve at half-maximal effect; % is scaled to controls: 0 for no effect and ±100 for the full control effect
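Whole-lifecycle infectious HCVcc-Cre system; cells 1,000/well, compound then virus (~0.5 moi) added 4 h after plating, 44 h culture. Luciferase read 15 sec following 15 min substrate incubation, room temp.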
Pf growth 48h: inhibits P. falciparum growth in the first generation, 48 h; actives 5.9% (n = 310,000); AID 504832; Potency, µM (doses to about 28.7 µM), without a hit: at the highest dose activity change, negative = inhibition, most hits filed as inhibitors; P. falciparum luciferase growth in erythrocytes, 48 h; also: potency is read from the fitted curve at half-maximal effect; % is scaled to controls: 0 for no effect and ±100 for the full control effect
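Here the parasites carry a stable luciferase gene and grow inside erythrocytes in Albumax-based RPMI medium with compound for one erythrocytic cycle. Activity is scored as loss of luminescent signal.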
Pf growth 96h: inhibits malaria parasite growth, 96 h | P. falciparum luciferase reporter growth, 96 h | Potency, µM (titrated, usually from 28.7 µM), for the others: at the highest dose activity change, negative = inhibition, most hits filed as inhibitors | actives 6.9% (n = 320,000); also: potency is read from the fitted curve at half-maximal effect; % is scaled to controls: 0 for no effect and ±100 for the full control effect
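Luminescence readout: decreased luciferase signal marks inhibited growth of reporter-expressing P. falciparum in infected red cells (2% hematocrit, 0.05% parasitemia final), exposed to compound two generations (96 h, 37 C, 5% CO2).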
HCMV inh: human cytomegalovirus inhibition; HFF cells, HCMV-luciferase reporter, 72 h; stronger effect = lower value; activity change, negative = inhibition, % at 57.5 µM; actives 4.5% (n = 410,000); in the data active = activity change below about -60%; inconclusive = no clear call, values can overlap the other calls; inactive = above about -39%; also: % is scaled to controls: 0 for no effect and ±100 for the full control effect
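Human foreskin fibroblasts infected with luciferase-reporter HCMV at MOI 1 PFU/cell, compounds at two doses. Luciferase measured 72 h post infection; normalized to buffer-only basal and Salinomycin (10uM) controls.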
Active calls of the source: *; [ ] = remark or other dose. Shown are actives, neighbours in structure and some others; about 15% of the full set was active somewhere. Unless noted, calls follow the shape of the dose curve; as a rule, active = well fitted curve in the direction sought with a large enough effect; inconclusive = small, poorly fitted or top-dose-only effect, or another doubt; inactive = no such curve, though single readings can be large; an effect the other way counts as inactive or inconclusive.

How did O=C(c1ccco1)N1CCN(C(=O)c2ccc(CS(=O)c3ccc(Br)cc3)o2)CC1 (stereo unspecified) do in these assays?
HCMV inh: -34

What do the screens show for `CCCCN(C)C(=O)c1ccc2c(c1)N(Cc1cccc(Cl)c1)C(=O)c1ccccc1S2=O` (stereo unspecified)?
Sm TGR block: 6%; HCMV inh: -81*

What do the screens show for `COc1ccccc1C(NC(C)=O)c1cc(Cl)c2cccnc2c1O` (stereo unspecified)?
Sm TGR block: 2%; SARS PLpro yeast: 3%; HCV inhibitor: inconclusive; Pf growth 48h: 14%[0.00184 µM]; Pf growth 96h: 10%; HCMV inh: -96*

Results for CSc1ccc(CN2CCC(n3nccc3NC(=O)c3ccccc3C)CC2)cc1 ?
Sm TGR block: 0%; SARS PLpro yeast: 26%; HCV inhibitor: inconclusive; Pf growth 48h: -26%; Pf growth 96h: 23%; HCMV inh: -31

What do the screens show for `CCN1C(=O)[C@@H]2[C@@H](c3ccc(-c4ccc(F)cc4)c(OC)c3)N3CCC[C@@]3(C(=O)OC)[C@@H]2C1=O`?
SARS PLpro yeast: -5%; HCV inhibitor: -28%; HCMV inh: 22

Results for CCn1c(SCC(=O)N2c3ccccc3CCc3ccccc32)nnc1-c1ccc(OC)cc1 ?
Sm TGR block: 3%; SARS PLpro yeast: 0%; HCV inhibitor: inconclusive; Pf growth 48h: 4.1µM*; Pf growth 96h: 9.3µM*; HCMV inh: -24

How did COc1ccc(C(=O)NC(c2ccc(Cl)cc2)c2cc(Cl)c3cccnc3c2O)cc1 (stereo unspecified) do in these assays?
Sm TGR block: 1%; HCMV inh: 0

What do the screens show for `COc1ccc(N2C=C3C(=O)C(C)(OC(=O)CCc4ccccc4)C(=O)C=C3C=C2c2ccc(C#N)cc2)cc1` (stereo unspecified)?
Sm TGR block: -26%; SARS PLpro yeast: -1%; HCV inhibitor: 3%[8.37 µM]; Pf growth 48h: inconclusive; Pf growth 96h: inconclusive; HCMV inh: -4

Results for NC(=O)c1ccc(NC(=O)c2ccc(COc3ccccc3Br)cc2)cc1 ?
Sm TGR block: -2%; SARS PLpro yeast: 3%; HCV inhibitor: -2%; Pf growth 48h: 19%; Pf growth 96h: 48%; HCMV inh: -19

How did Cc1ccc(-n2nc(-c3ccccc3)cc2Nc2ccccc2N)cc1 do in these assays?
Sm TGR block: 5%; SARS PLpro yeast: -31%; HCV inhibitor: 5%; Pf growth 48h: inconclusive; Pf growth 96h: -100%; HCMV inh: -19

What do the screens show for `CCCc1cc(C(=O)Nc2cc(Br)ccc2O)no1`?
Sm TGR block: 5%; SARS PLpro yeast: -4%; HCV inhibitor: -26%; Pf growth 48h: 5.2µM*; Pf growth 96h: -17%; HCMV inh: 32

How did O=[N+]([O-])c1ccc(SCc2ccncc2)nc1 do in these assays?
Sm TGR block: -9%; SARS PLpro yeast: 1%; HCV inhibitor: 19%; Pf growth 48h: -3%; Pf growth 96h: 7%; HCMV inh: -84*

How did Cc1ccc(S(=O)(=O)N2C[C@H]3n4c(=O)ccc(=O)n4C[C@H](OC(=O)NCc4ccccc4)[C@@]3(O)C2)cc1 do in these assays?
HCMV inh: -61*

Results for CS(=O)(=O)N1CCCCC1c1cc(C(=O)Nc2ccccc2Cl)no1 (stereo unspecified) ?
HCMV inh: 8

What do the screens show for `COCCCNC(=O)N1CCN(c2nnc(C)c3c(C)n(-c4ccc(Cl)cc4)nc23)CC1`?
Sm TGR block: 4%; HCMV inh: 2

Results for COc1ccc(N2CC(C(=O)Nc3nnc(SCCC4OCCO4)s3)CC2=O)cc1 (stereo unspecified) ?
Sm TGR block: -21%; SARS PLpro yeast: -6%; HCV inhibitor: 5%; Pf growth 48h: inconclusive; Pf growth 96h: 13µM*; HCMV inh: -20

What do the screens show for `O=C(Nc1ccc(N=Nc2ccccc2)c(NC(=O)C2CCCO2)c1)C1CCCO1` (stereo unspecified)?
Sm TGR block: -10%; SARS PLpro yeast: -8%; HCV inhibitor: 2µM*; Pf growth 48h: -17%; Pf growth 96h: inconclusive; HCMV inh: -61*

How did CCC1(c2ccccc2)NC(=O)N(CC(=O)Nc2cc(S(=O)(=O)N3CCOCC3)ccc2OC(C)C)C1=O (stereo unspecified) do in these assays?
Sm TGR block: 1%; SARS PLpro yeast: 1%; HCV inhibitor: inconclusive; Pf growth 48h: 12µM*; Pf growth 96h: inconclusive; HCMV inh: 19

What do the screens show for `CN(c1ccccc1C(=O)Nc1ccccc1C(=O)NCc1ccco1)S(C)(=O)=O`?
Sm TGR block: inconclusive; SARS PLpro yeast: 2%; HCV inhibitor: -24%; Pf growth 48h: inconclusive; Pf growth 96h: -1%; HCMV inh: 24

How did NCCNc1ccc(C(=O)N2c3ccccc3Sc3ccccc32)cc1[N+](=O)[O-] do in these assays?
Sm TGR block: 5%; SARS PLpro yeast: 2%; HCV inhibitor: 11µM*; Pf growth 48h: inconclusive; Pf growth 96h: 81%; HCMV inh: 30

How did COc1cccc(CN(C)CC(=O)Nc2ccccc2C(C)C)c1 do in these assays?
Sm TGR block: 8%; SARS PLpro yeast: 1%; HCV inhibitor: -18%; Pf growth 48h: inconclusive; Pf growth 96h: -12%; HCMV inh: -65*

How did Cc1ccc(/C=C/C(=O)N2CCN(Cc3ccccc3)CC2)o1 do in these assays?
Sm TGR block: 14µM*; SARS PLpro yeast: -10%; HCV inhibitor: 18%; Pf growth 48h: 0%; Pf growth 96h: 402%; HCMV inh: -33

What do the screens show for `CCN(CC)C(=O)CSc1nc2sc3c(c2c(=O)n1CCCOC)CCC3`?
Sm TGR block: -27%; SARS PLpro yeast: 2%; HCV inhibitor: -20%; Pf growth 48h: inconclusive; Pf growth 96h: 0%; HCMV inh: -76*

What do the screens show for `O=C(CSc1nc2ccccc2[nH]1)Nc1cc(C(F)(F)F)ccc1N1CCOCC1`?
Sm TGR block: inconclusive; SARS PLpro yeast: -1%; HCV inhibitor: inconclusive; Pf growth 48h: inconclusive; Pf growth 96h: 5.2µM*; HCMV inh: -31

What do the screens show for `Cc1ccc(/C=C2\CC(C)CC3=C2NC(=S)NC3c2ccc(C)cc2)cc1` (stereo unspecified)?
Sm TGR block: 16µM*; SARS PLpro yeast: 7%; HCV inhibitor: inconclusive; Pf growth 48h: inconclusive; Pf growth 96h: inconclusive; HCMV inh: -23
